Data: PubChem BioAssay AID1159580 (chemical genetic matrix, 2015)
Among all 5,500 compounds or so, about 2,000 (36%) were called active. Inconclusive results (about 18%) are left out. Cut-off read from the data, not from the text of the source: active = normalized growth mostly below about 0.91 (no sharp cut-off); inconclusive = no clear call, values can overlap the other calls; inactive = mostly above about 0.92. Some of the results follow.

Assay: chemical genetic growth profiling, strain panel (AID 1159580);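 note: tested at 20 µM; growth read once vehicle control cultures reached saturation at 30 °C; 1 = growth at the plate median or of vehicle wells; lower values mean less growth of the strain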
Details: growth OD
[1] = S. cerevisiae deletion strains, locus YAL013W, strain DEP1, stronger effect = lower value
[2] = S. cerevisiae deletion strains, locus YBR229C, strain ROT2, stronger effect = lower value
[3] = S. cerevisiae deletion strains, locus YDL101C, strain DUN1, stronger effect = lower value
[4] = S. cerevisiae deletion strains, locus YDR150W, strain NUM1, stronger effect = lower value
[5] = S. cerevisiae deletion strains, locus YEL061C, strain CIN8, stronger effect = lower value
[6] = S. cerevisiae deletion strains, locus YGR078C, strain PAC10, stronger effect = lower value
[7] = S. cerevisiae deletion strains, locus YHR030C, strain SLT2, stronger effect = lower value
[8] = S. cerevisiae deletion strains, locus YHR087W, strain rtc3, stronger effect = lower value
[9] = S. cerevisiae deletion strains, locus YJL187C, strain SWE1, stronger effect = lower value
[10] = S. cerevisiae deletion strains, locus YJR043C, strain POL32, stronger effect = lower value
[11] = S. cerevisiae deletion strains, locus YJR075W, strain HOC1, stronger effect = lower value
[12] = S. cerevisiae deletion strains, locus YKL190W, strain CNB1, stronger effect = lower value
[13] = S. cerevisiae deletion strains, locus YLR039C, strain RIC1, stronger effect = lower value
[14] = S. cerevisiae deletion strains, locus YLR058C, strain SHM2 (second series), stronger effect = lower value
[15] = S. cerevisiae deletion strains, locus YLR085C, strain ARP6, stronger effect = lower value
[16] = S. cerevisiae deletion strains, locus YLR262C, strain YPT6, stronger effect = lower value
[17] = S. cerevisiae deletion strains, locus YML094W, strain GIM5, stronger effect = lower value
[18] = S. cerevisiae deletion strains, locus YMR219W, strain ESC1, stronger effect = lower value
[19] = S. cerevisiae deletion strains, locus YMR263W, strain SAP30, stronger effect = lower value
[20] = S. cerevisiae deletion strains, locus YNL128W, strain TEP1, stronger effect = lower value
[21] = S. cerevisiae deletion strains, locus YNL153C, strain GIM3, stronger effect = lower value
[22] = S. cerevisiae deletion strains, locus YNL298W, strain CLA4 (second series), stronger effect = lower value
[23] = S. cerevisiae deletion strains, locus YNL322C, strain KRE1, stronger effect = lower value
[24] = S. cerevisiae deletion strains, locus YNR030W, strain Alg12, stronger effect = lower value
[25] = S. cerevisiae deletion strains, locus YPL055C, strain LGE1, stronger effect = lower value
[26] = S. cerevisiae deletion strains, locus YPL241C, strain CIN2, stronger effect = lower value
[27] = S. cerevisiae deletion strains, locus YPR135W, strain CTF4, stronger effect = lower value

Measured: normalized growth

Nc1ccccc1C(=O)NCCc1ccc(Cl)cc1
inactive: [1] 0.979 | [2] 0.949 | [3] 0.987 | S. cerevisiae deletion strains, locus YDL134C, strain PPH21, stronger effect = lower value 0.949 | [4] 0.916 | [5] 0.956 | [6] 0.97 | [7] 0.773 | [8] 0.927 | [10] 0.964 | [12] 0.947 | [13] 0.969 | [14] 0.961 | [15] 0.832 | [16] 0.908 | [17] 0.938 | [18] 0.962 | [19] 0.997 | [20] 0.993 | [21] 0.974 | [22] 0.939 | [23] 0.963 | [24] 0.942 | [25] 1.08 | [26] 0.902 | [27] 0.767
active: [9] 0.928 | [11] 0.888

COc1ccc(CCNC(=O)c2ccccc2Cl)cc1OC
inactive: [1] 0.993 | [2] 0.987 | [3] 1 | [4] 0.991 | [5] 0.968 | [6] 1 | S. cerevisiae deletion strains, locus YGR229C, strain SMI1, stronger effect = lower value 0.988 | [7] 1.01 | [8] 0.97 | [9] 0.984 | [10] 1 | [11] 0.994 | [12] 0.997 | [13] 1.03 | [14] 1 | [15] 0.973 | [16] 1.02 | [17] 0.993 | [18] 0.981 | [19] 0.993 | [20] 0.983 | [21] 0.988 | [22] 1.01 | [23] 1.01 | [24] 1.03 | [25] 0.976 | [26] 1.02 | [27] 1.06 | S. cerevisiae strains, strain wild type, stronger effect = lower value 1.01
